HSF-1 act = increases HSF-1 driven luciferase reporter signal. activation, % at 9 µM. NIH3T3-HGL HSF-1 luciferase reporter, MG132, 8 h; 100% = twice DMSO control signal. actives 1.7% (n = 300,000);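 active = mean replicate activation of at least 50% with a set share of replicates each reaching 50%; inconclusive = only one of those two conditions met; inactive = mean below 50% and too few replicates reaching it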;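 also: 0% = median of the neutral control wells and 100% = twice that signal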
Platelet DG rel = platelet dense granule release activity. human platelet-rich plasma, SFLLRN dense granule ATP release, luminescence. inhibition, %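 (compounds screened at 7.5 µM in platelet-rich plasma)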. actives 0.22% (n = 300,000). AID 1663;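 active = mean replicate score, as percent of positive control, at or above 50; inconclusive = mean below 50 but at least one replicate at or above 50; inactive = mean and every replicate below 50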
MPTP inh = permeability transition pore inhibition; isolated mouse mitochondria, Ca2+ swelling absorbance, 30 min; inhibition, % at 10 µM; actives 1.4% (n = 360,000); AID 602449;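 active = inhibition of 50% or more, scaled per plate between neutral and stimulator controls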;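 also: 0% = DMSO wells given calcium and 100% = 1 mM EGTA wells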
HSF1 inhib = HSF1 inhibition. NIH3T3-HGL HSE-luciferase, MG132-induced, luminescence 8 h; stronger effect = lower value. activity change, negative = inhibition, % at 7.5 µM (by protocol). actives 0.77% (n = 300,000). AID 2098;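 active = more than half of replicate wells show activity change below -50%, luminescence cut by over half; inconclusive = some wells, but at most half, below -50%; inactive = no replicate well below -50%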;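 also: luciferase reports HSF-1 transcriptional activity via heat shock element; 0% = median of DMSO wells and -100% = zero luminescence signal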
dFosB act = mouse delta FosB homodimer activation | AID 493131 | purified delta FosB, TAMRA-CDK5 oligo fluorescence polarization; percent of positive-control signal above neutral wells | P13346 | activation, % at 25 µM | actives 0.99% (n = 340,000);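 active = mean activation above about 17%, with every replicate also reaching it, limit read from the data, passing the limit was not always enough; inconclusive = only one of the two conditions met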
Target sequence (P13346 whole entry, looked up): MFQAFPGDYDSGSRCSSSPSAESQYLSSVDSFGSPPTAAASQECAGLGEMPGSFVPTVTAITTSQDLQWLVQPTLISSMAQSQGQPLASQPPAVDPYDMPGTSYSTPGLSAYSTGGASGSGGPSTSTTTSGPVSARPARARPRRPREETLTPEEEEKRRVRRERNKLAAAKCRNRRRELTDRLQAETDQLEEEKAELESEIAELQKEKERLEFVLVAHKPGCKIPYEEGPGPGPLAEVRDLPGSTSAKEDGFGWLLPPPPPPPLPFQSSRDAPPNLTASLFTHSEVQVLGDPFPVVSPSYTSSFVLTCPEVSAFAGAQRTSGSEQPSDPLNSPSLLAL
HSP90 inh = inhibitors of HSP90 luciferase refolding in rabbit reticulocyte lysate. luciferase refolding luminescence, 3 h. inhibition, % at 5.6 µM. actives 0.91% (n = 290,000). AID 1789;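 active = inhibition above the screen-wide mean plus 3 SD, computed separately per campaign, cut at about 16% in these data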;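 also: 0% = DMSO wells and 100% = 60 µM geldanamycin wells; inhibitors lower the luminescence because luciferase stays unfolded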
Rh123 counter = Rhodamine 123 counter-screen of mitochondrial pore hits | shares compounds with MPTP inh | isolated mitochondria, membrane potential, Rhodamine 123 fluorescence | inhibition, % at 10 µM | actives 78% (n = 5,000); in the data active = inhibition above about 22%;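 also: 0% = DMSO vehicle and 100% = positive control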
MPTP abs DR = MPTP inhibition, dose response swelling confirmation; shares compounds with MPTP inh; isolated mitochondria swelling, absorbance; IC50, µM; actives 58% (n = 780); in the data active = IC50 below about 20 µM
MPTP counter DR = MPTP inhibitor counter-screen activity, dose response | IC50, µM | shares compounds with MPTP inh | isolated mitochondria counterscreen, fluorescence read-out | actives 49% (n = 780); in the data active = IC50 below about 80 µM
An asterisk follows results filed as active; i = inactive; u = inconclusive; x = not tested or not shown. In the library only some 4.9% were active in any assay of this set; here they are far more common.

SMILES | HSF-1 act | Platelet DG rel | MPTP inh | HSF1 inhib | dFosB act | HSP90 inh | Rh123 counter | others
O=C(Nc1ccc(S(=O)(=O)N2CCN(Cc3ccccc3)CC2)cc1)c1cnccn1 | -6 | -7 | 73* | -5 | 6 | 2 | 42*
Fc1ccc(/C=N/NC(=S)Nc2ccc(Cl)cc2Cl)cc1 | 0 | -2 | 7 | -3 | 12 | 0 | x
Cc1nc(N2CCC(C)CC2)c2c(C)c(C(=O)Nc3cccc(C(F)(F)F)c3)sc2n1 | 59* | 1 | 84* | 20 | -6 | 1 | 17 | MPTP abs DR=i;MPTP counter DR=7.7*
COC(=O)c1ccccc1NC(=O)Cn1nnc(-c2ccc3c(c2)OCO3)n1 | 4 | 2 | 1 | -2 | 3 | 1 | x
O=C(Nc1cccnc1)c1cc(-c2ccc(F)cc2)on1 | 37 | 3 | 0 | 21 | -6 | 0 | x
Oc1ccc(Cl)cc1-c1cc(-c2ccccc2Cl)[nH]n1 | 20 | 8 | 61* | 10 | -7 | 1 | 67*
O=C(CN1CCCc2ccccc21)N/N=C/c1c(O)ccc2ccccc12 | 4 | -7 | 95* | -13 | -5 | 10 | 89*
Cc1cccc(NC(=S)NCCC(c2ccccc2)c2ccccc2)c1 | 12 | -13 | 87* | 11 | -1 | -3 | 100*
O=C(CCN(CCO)Cc1ccccc1)Nc1ccc(Br)cc1 | -4 | 0 | 1 | -1 | -9 | 0 | x
CCOC(=O)C1=C(C)N=C2SC(C(=O)OC)=CC(=O)N2C1c1cc(OC)c(OC)c(OC)c1 (stereo unspecified) | -10 | 1 | -6 | -6 | -18 | 2 | x
Cc1ccc(SCC(=O)NNC(=O)CCS(=O)(=O)c2ccccc2)cc1 | x | x | -3 | x | -3 | x | x
C/C(=N/NC(=O)c1ccc(Br)o1)c1cccc(NC(=O)c2ccc(C)o2)c1 | 32 | 3 | -4 | 9 | -16 | 0 | x
C=CCOc1cccc(/C=C2\C(=O)N(Cc3ccc(C)cc3)C(C)=C2C(=O)OC)c1 | 42 | 0 | 5 | 24 | -14 | 0 | x
S=C(NCc1ccccc1)Nc1cccc(Cl)c1 | x | 1 | 97* | x | 3 | -4 | 101*
CC(NC(=S)Nc1ccc(S(=O)(=O)N2CCOCC2)cc1)C1CC2CCC1C2 (stereo unspecified) | -11 | 4 | 93* | 1 | -6 | 5 | 92*
CCN(CCO)CC1CCCC2CCCCC21 (stereo unspecified) | x | x | 0 | x | x | x | x
CC(C)CN(/C=N/c1sc2c(c1C#N)CCCCC2)CC(C)C | 17 | -1 | 0 | 6 | -3 | 8 | x
CC/C(=N\NC(=O)CSCc1ccccc1Cl)c1ccc2c(c1)OCCO2 | -6 | 6 | 3 | 6 | -14 | 4 | x
FC(F)Oc1ccc(NC(=S)NC23CC4CC(CC(C4)C2)C3)cc1 | 7 | 0 | 54* | -2 | -7 | 4 | 95*
COc1ccc(NC(=O)CSc2nccn2Cc2ccco2)cc1 | 36 | 13 | 0 | 25 | -1 | 1 | x
CCOC(=O)c1sc(NC(=O)c2cc(-c3ccccc3)nc3ccccc23)c(C#N)c1C | -28 | -1 | 107* | -5 | -9 | 1 | 78*
O=C(N/N=C/c1cccc([N+](=O)[O-])c1)c1ccc(CN2CCOCC2)cc1 | -19 | 5 | -2 | -9 | -12 | 3 | x
C/C(=N\N=C(N)N)c1cccc(Cl)c1 | -2 | 5 | 55* | -15 | -4 | 3 | 6 | MPTP abs DR=16*;MPTP counter DR=68*
CN1CCN(CC(=O)N2c3ccccc3C(C)(c3ccccc3)CC2(C)C)CC1 (stereo unspecified) | 10 | -1 | 74* | 3 | 3 | 3 | -9 | MPTP abs DR=i;MPTP counter DR=>80
N#CCSc1n[nH]c2nc3c(c(=O)n12)C1(CCCCC1)Cc1ccccc1-3 | -7 | -1 | 70* | -2 | -8 | 2 | 64*
SMILES | HSF-1 act | Platelet DG rel | MPTP inh | HSF1 inhib | dFosB act | HSP90 inh | Rh123 counter | others
CC1(c2ccc3ccccc3c2)NC(=O)N(CC(=O)N2CCN(Cc3ccc(C#N)cc3)CC2)C1=O (stereo unspecified) | x | x | 57* | x | -12 | x | 65*
FC(F)(F)c1cccc(NC(=S)NCc2ccc(Cl)cc2)c1 | 7 | -5 | 78* | 11 | 6 | 5 | 88*
O=S(=O)(c1ccc(NC(=S)NN=Cc2ccccc2O)cc1)N1CCCCC1 | x | x | 99* | x | -8 | x | 81*
c1ccc(-c2nnc3nc(N4CCCCC4)nc(N4CCCCC4)n23)cc1 | x | x | 0 | x | -1 | x | x
Cc1cc(=O)n(C)c(=O)n1CCCCCCOc1cccc([N+](=O)[O-])c1 | x | -4 | 57* | x | 0 | -1 | 21*
CCN(CC)C(=O)c1ccc(Nc2nnc(-c3ccc(O)cc3)c3ccccc23)cc1 | 2 | 9 | 0 | -5 | -12 | 3 | x
O=C(/C=C/c1cccc([N+](=O)[O-])c1)NCCSCc1ccc(Cl)cc1 | 3 | -12 | 51* | 4 | -4 | -4 | 64*
N#Cc1cccc(C#N)c1Oc1ccc(S(=O)(=O)Nc2ccc(Cl)cc2)cc1 | -60 | 6 | 77* | u | -7 | 6 | 45*
C=C(C)COc1ccc(-c2nc(N)ncc2-c2ccc(Cl)cc2)c(O)c1 | -4 | -6 | 1 | 5 | -3 | 0 | x
O=C(CSc1nnc(CNC(=O)c2ccco2)o1)Nc1ccc(Br)cc1 | 2 | 4 | 0 | -2 | -9 | 2 | x
Cc1ccc(S(=O)(=O)Nc2ccc3cc([N+](=O)[O-])ccc3c2[N+](=O)[O-])cc1 | x | x | 88* | x | 3 | x | 79*
COc1ccc(-n2c(C)cc(C(=O)CSc3ccc(NC(C)=O)cc3)c2C)cc1 | 17 | -2 | 2 | 15 | 1 | -6 | x
CCOc1ccc(/C=N/NC(=S)NC2CC3CCC2C3)cc1 (stereo unspecified) | 15 | -3 | 6 | 16 | -1 | 1 | x
O=[N+]([O-])c1cccc(N/N=C/c2cc([N+](=O)[O-])ccc2O)c1 | 11 | 10 | 64* | 4 | 5 | 3 | 61*
CN(C(=O)C(Cl)Cl)C1CC2C=CC1C2 (stereo unspecified) | 11 | 4 | 2 | 8 | 1 | -2 | x
CCOC(=O)C1(Cc2cccc(OC)c2)CCN(C/C=C/c2ccc(OC)cc2)CC1 | 10 | -1 | 80* | 4 | -9 | -1 | 79*
CC(C)S(=O)(=O)c1csc(NC(=O)Nc2ccc(Cl)cc2)c1 | 77* | -2 | 76* | 60 | -2 | -1 | 79*

Screens deposited in PubChem by several laboratories.
